Test results: the supplement of paper PMC13392028
Whole data set: some 4,100 sequences, median “RBNS R-value (6-mer enrichment in protein-bound RNA vs input library)” near 0.99, cut for the highest 2% near 1.4. Many of the other results were omitted from the sample, so the highest values are more common in it than they were.

Tested on: PfIESI-1 RRM domain (Plasmodium falciparum ortholog aa 875-1232, GST fusion)
Test: RBNS R-value (6-mer enrichment in protein-bound RNA vs input library) (ratio); higher = stronger binding preference; the methods of the paper give 50 / 100 / 500 nM protein instead
Procedure: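 RNA Bind-n-Seq: recombinant GST-tagged IESI-1 RRM domain was incubated at room temperature with a random 40-nt in vitro transcribed RNA library at 250, 500 or 1000 nM protein. Bound RNA was pulled down on glutathione beads and sequenced. R-value is the enrichment of each 6-mer in the bound RNA relative to the input library. Each 6-mer sits inside the random 40-mer context, not as an isolated oligo. Values are replicate 1 only.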

Sequence	RBNS R-value (protein concentration: 250 nM)	RBNS R-value (protein concentration: 500 nM)	RBNS R-value (protein concentration: 1000 nM)
AUUAGU	0.821	0.901	0.849
CCUGAA	1.17	1.17	1.18
CCCGGU	1.22	1.12	1.21
GCCCCU	1.04	0.964	1.02
GAUUCU	1.53	1.6	1.33
CUCGAG	1.38	1.28	1.27
CUCACC	1.06	0.994	1.04
CGCGAU	1.17	1.15	1.13
CCCUCG	1.05	0.973	1.06
AAUGAG	1.02	1.1	1.07
GAUGUA	1.25	1.39	1.2
UGAUUG	2.38	2.42	1.85
AUGCGG	1.02	1.01	1.01
CAACUU	0.893	0.889	0.886
GUGAUG	2.02	2.17	1.72
CCACGA	1.17	1.13	1.15
CCUGAU	1.99	2.08	1.66
UUGAGU	1	1.04	1.02
CAUGCA	0.934	0.914	0.92
GUGAAA	1.01	1.12	1.09
GAGGCC	1.15	1.07	1.13
AUGUAG	0.952	1.04	0.956
CGAUGA	1.66	1.7	1.44
CGUGAC	1	0.946	1

Sequence	RBNS R-value (protein concentration: 250 nM)	RBNS R-value (protein concentration: 500 nM)	RBNS R-value (protein concentration: 1000 nM)
CCUCCC	1.06	0.981	1.04
CAAUGG	1.03	1.03	1.06
AUGAUG	3.17	3.42	2.39
UCUCGA	1.01	1	1.04
UAGAUG	1.1	1.17	1.07
CGAUUA	1.05	1.11	1.04
GCUGAC	1.07	1.02	1.07
AUUUGG	1.1	1.17	1.06
AUUCCA	1.24	1.23	1.22
CCCGCU	1.09	0.999	1.04
AUUGAU	2.21	2.4	1.85
ACGGGA	1.1	1.06	1.1
GCACGG	1.02	0.986	1.05
AAGCGC	1.03	1.06	1.04
UAUGCC	0.946	0.891	0.903
UCAUAC	0.811	0.758	0.768
GCGAUC	0.968	0.948	1.02
AAUAAU	0.738	0.867	0.789
GACACU	1.2	1.19	1.14
AAUGAC	1.08	1.1	1.09
GGUCUU	0.91	0.864	0.932
AGUGAA	0.981	1.04	1.05
AGUAGG	0.965	0.969	1.02
AAUGCG	0.939	0.968	0.95

Sequence	RBNS R-value (protein concentration: 250 nM)	RBNS R-value (protein concentration: 500 nM)	RBNS R-value (protein concentration: 1000 nM)
AGAGUC	1.01	1.03	1.05
CAUAAU	0.76	0.795	0.73
ACACCC	1.53	1.28	1.33
CGAUCA	0.917	0.906	0.977
CCAUGU	0.923	0.903	0.916
ACUGAC	1.04	1.03	1.04
AUGUGA	1.15	1.26	1.14
AAUUCG	0.99	1.06	1.02
GCAUCC	1.14	1.06	1.11
CGAUCC	1.08	1.01	1.06
UAUUGG	0.864	0.848	0.873
CAUUCG	1.02	0.992	1.04
GGGAAC	1.14	1.14	1.17
GAUUUU	1.78	1.92	1.53
GCUGAU	1.77	1.76	1.47
AAACGG	1.06	1.07	1.08
CAGAAU	1.12	1.18	1.15
GAUUCA	1.44	1.56	1.35
CCAUCU	0.967	0.915	0.956
CGUGAU	1.56	1.62	1.39
GGCAUU	1.01	0.953	0.972
UAUUCA	0.803	0.794	0.796
UAUGUA	0.792	0.805	0.771
AAAAAU	1.07	1.29	1.16

Sequence	RBNS R-value (protein concentration: 250 nM)	RBNS R-value (protein concentration: 500 nM)	RBNS R-value (protein concentration: 1000 nM)
CUACAU	0.824	0.777	0.777
GGCCCG	1.26	1.11	1.23
GGGAGU	1.1	1.05	1.09
CCACAA	0.988	0.991	1
CCUGAC	1.14	1.07	1.12
GAUGGG	1.47	1.46	1.34
CGGGGA	1.15	1.1	1.16
UAAUCC	0.907	0.864	0.872
AGUCCC	1.01	0.956	1.01
GAAUGC	1.08	1.07	1.08
UGAUAG	1.87	2.08	1.65
CGAGAC	1.23	1.2	1.18
GAUCGU	0.85	0.817	0.886
AGGUAA	0.909	0.998	0.997
ACCCGU	1.24	1.12	1.19
CUGAUU	2.52	2.66	1.97
UGUGAU	1.55	1.73	1.39
CCUGCG	1.1	1.05	1.1
GUGAUC	1.06	1.1	1.06
UUAUAA	0.747	0.809	0.749
GAUGCA	1.39	1.42	1.29
UCCGAA	1.1	1.1	1.13
UAUGAC	0.947	0.945	0.924
GUCCUC	0.918	0.874	0.925

Sequence	RBNS R-value (protein concentration: 250 nM)	RBNS R-value (protein concentration: 500 nM)	RBNS R-value (protein concentration: 1000 nM)
CGGGUC	1.03	0.928	1.06
UCCUUU	0.883	0.825	0.875
AAAUAA	0.785	0.993	0.847
UAGCUA	0.902	0.926	0.903
CUCCUA	0.889	0.834	0.858
GCUUGC	1.01	0.943	0.985
CUGAAU	1.01	1.05	1.01
CCGAGC	1.29	1.16	1.24
GGUGAU	1.33	1.4	1.28
GAGAAC	1.24	1.31	1.27
CUCGUG	0.979	0.913	0.998
AUAUGA	1.1	1.23	1.07
GCUUGA	1.36	1.4	1.28
GGCUAG	1.05	1.01	1.03
GAUUUG	1.88	1.94	1.51
CUCUAC	0.858	0.793	0.813
ACCCGA	1.63	1.36	1.4
CAGAAC	1.11	1.13	1.13
UAUGCA	0.846	0.862	0.85
UGCAAG	0.989	1.01	1.03
UGAGAC	1.16	1.17	1.15
